Outcome and Potency data for 8 molecules are collected here from PubChem BioAssay (Tox21).

Structures are written as SMILES. Unmarked numbers belong to inactive results. Inconclusive results are not listed. Activity calls are given as the source filed them. Unless noted, the call rests on the fitted dose curve; in most records, active means well fitted curve in the direction sought with a large enough effect in the repeat runs; inconclusive means weak or mixed curves; inactive means no such curve, though single readings can be large; an effect the other way counts as inactive or inconclusive.

A short description of experiment [1]: qHTS assay to identify small molecule antagonists of the androgen receptor (AR) signaling pathway using the MDA cell line in the presence of 0.5 nM R1881 - cell viability counter screen (AID 1259242). Further: nearly all actives have a fitted effect of over 45% in size. An outline of the steps: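 Live-cell protease fluorescence, CellTiter-Fluor, 30 min at 37C. Cells: MDA-kb2, 3,000/well, preincubated 5 hr. Compounds plus 0.5 nM R1881 final, 16 hr, 37C, 0% CO2.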
Background: In qHTS, concentration-response curves come from the screen itself.

Experiment [2] has as its target Estrogen receptor (Homo sapiens) (UniProt P03372). As to the kind of experiment: qHTS assay to identify small molecule antagonists of the estrogen receptor alpha (ER-alpha) signaling pathway using the BG1 cell line in the presence of 0.1 nM 17-beta-estradiol (AID 1259244). Further: nearly all actives have a fitted effect of over 50% in size. Further: potency means the concentration at half of the fitted maximal effect. An outline of the steps: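 Luminescence after ONE-Glo (30 min, room temperature) measured ERE-luciferase activity in VM7Luc4E2 cells treated 22 h with compound and 0.1 nM final 17beta-estradiol as stimulator.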

The nature of experiment [3]: qHTS assay to identify small molecule HDAC inhibitors (AID 1259364).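 Further: wild-type HCT-116 cells with endogenous class I/II HDAC activity; top concentration of the series differs between compounds; nearly all actives have a fitted effect of over 45% in size.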 In outline: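 HCT-116 (wild type), 1,500 cells/well, overnight; compound 2 hr 37C 5% CO2; HDAC-Glo I/II reagent 30 min RT; luminescence readout.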
Experiment [4] can be described thus: qHTS assay to identify small molecule HDAC inhibitors - cell viability counter screen (AID 1259365). Further: series mostly up to about 92 µM; nearly all actives have a fitted effect of over 50% in size. In outline: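 Wild-type HCT-116 cells were seeded at 1,500 per well, incubated overnight at 37 C, then exposed to compounds in DMSO for 2hr. Viability was read by CellTiter-Glo luminescence after 30min at room temperature.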
Experiment [5] in a line: qHTS assay to identify small molecule agonists of the sonic hedgehog signaling (Shh) pathway - cell viability counter screen (AID 1259366). Further: nearly all actives have a fitted effect of over 50% in size. An outline of the steps: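 NIH/3T3-derived 3T3 Gli1-Luc cells (stable Gli1-responsive firefly luciferase reporter) were seeded, rested 4 hr at 37 C/5% CO2, then exposed to compounds in DMSO for 24 hr; viability was read by CellTiter-Fluor fluorescence in the same wells.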

The nature of experiment [6]: qHTS assay to identify small molecule antagonists of the sonic hedgehog signaling (Shh) pathway - cell viability counter screen (AID 1259367). Further: nearly all actives have a fitted effect of over 55% in size. Further: potency means the concentration at half of the fitted maximal effect. In outline:
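Viability was read by CellTiter-Fluor fluorescence in the same wells, reagent added 23 hr into compound treatment and incubated 1 hr at 37C. The 3T3 Gli1-Luc reporter cells (2,000/well) received conditioned medium after compound and ran 24 hr.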

Experiment [7] can be described thus: qHTS assay to identify small molecule agonists of the sonic hedgehog signaling (Shh) pathway (AID 1259368; calls by dose curve; further: series mostly up to about 92 µM; nearly all actives have a fitted effect of over 15% in size). In outline:
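Read-out: firefly luciferase luminescence from a Gli1 response element reporter stably integrated in NIH/3T3-derived 3T3Gli1-Luc cells, measured 30 min at room temperature after reagent addition. Compound exposure lasted 24 hr at 37 C, 5% CO2.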

Experiment [8] in a line: qHTS assay to identify small molecule antagonists of the sonic hedgehog signaling (Shh) pathway (AID 1259369; calls by dose curve; further: nearly all actives have a fitted effect of over 45% in size; further: potency means the concentration at half of the fitted maximal effect). An outline of the steps:
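Luminescence readout: firefly Luc under Gli1 response element in 3T3Gli1-Luc cells (NIH/3T3 clone). Antagonist mode, stimulation by conditioned medium; compound exposure 24hr at 37 C, 5% CO2.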

Experiment [9] has as its target Estrogen receptor beta (Homo sapiens) (UniProt Q92731). Nature of the experiment: qHTS assay to identify small molecule antagonists of the estrogen receptor beta (ER-beta) signaling pathway (AID 1259378; active means well fitted inhibition curve with a large enough effect in the signal ratio in the repeat runs, not every such curve was filed as active; the % refers to the signal ratio). In outline:
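Antagonist mode: compounds added to beta-lactamase reporter HEK293T ER-beta-UAS cells stimulated with E2 (1nM final), 16 hr at 37C. LiveBLAzer B/G FRET substrate, 2 hours room temperature, fluorescence read-out.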

A short description of experiment [10]: qHTS assay to identify small molecule agonists of the androgen receptor (AR) signaling pathway in the presence of an antagonist - cell viability counter screen (AID 1259379).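 Further: MDA-kb2 human breast cancer cells carrying an MMTV luciferase reporter; series mostly up to about 92 µM; nearly all actives have a fitted effect of over 25% in size.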 In outline: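 Viability counter screen: CellTiter-Fluor fluorescence, measured in the same wells as the luciferase read-out. MDA-kb2 cells, 3,000/well, with nilutamide at 3.0uM final and compounds at 15 concentrations, 16 hr at 37C, 0% CO2.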

A short description of experiment [11]: qHTS assay to identify small molecule antagonists of the estrogen receptor beta (ER-beta) signaling pathway - cell viability counter screen (AID 1259382). Further: series mostly up to about 92 µM; nearly all actives have a fitted effect of over 55% in size. In outline:
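Luminescent ATP read-out (CellTiter-Glo, 30 min, RT) taken in the same wells as the bla reporter assay. HEK293T ER-beta-UAS-bla cells in 2% charcoal-stripped FBS were exposed to compounds with 1nM E2 for 16 hr at 37C.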

In experiment [12] the target is Estrogen receptor (Homo sapiens) (UniProt P03372). Nature of the experiment: qHTS assay to identify small molecule agonists of the estrogen receptor alpha (ER-alpha) signaling pathway in the presence of an antagonist (AID 1259383; calls by dose curve; further: nearly all actives have a fitted effect of over 15% in size; further: potency means the concentration at half of the fitted maximal effect; on activation: top concentration of the series differs between compounds). In outline:
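Luciferase luminescence (ONE-Glo, 30min at room temperature) measured in VM7Luc4E2 cells after 22hr compound exposure at 15 concentrations, with 10.0nM ICI-182,780 final present; cells express endogenous ER-alpha and carry four EREs upstream of luciferase.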

Experiment [13] in a line: qHTS assay to identify small molecule agonists or antagonists of the thyroid stimulating hormone receptor (TSHR) signaling pathway - wild type cell line counter screen (AID 1259384; calls by dose curve). In outline: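 Counter screen in untransfected Hek293: compounds (15-point titration, triplicate) plus phosphodiesterase inhibitor Ro20-1724 added after 18 h plating; 30 min RT. Intracellular cAMP via competitive d2/cryptate immunoassay, 1 h incubation.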

The target of experiment [14] is Thyrotropin receptor (Homo sapiens) (UniProt P16473). As to the kind of experiment: qHTS assay to identify small molecule antagonists of the thyroid stimulating hormone receptor (TSHR) signaling pathway (AID 1259385; calls by dose curve; further: nearly all actives have a fitted effect of over 20% in size). In outline: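 Antagonist mode: compound-treated TSHR-expressing HEK293 cells were stimulated with 1.5 ng/mL TSH (final) in presence of Ro20-1724 for 30 min at RT. HTRF cAMP detection after 1 h; each compound tested at 15 concentrations, triplicate.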
Chain of Thyrotropin receptor (Homo sapiens) (P16473 whole entry, looked up): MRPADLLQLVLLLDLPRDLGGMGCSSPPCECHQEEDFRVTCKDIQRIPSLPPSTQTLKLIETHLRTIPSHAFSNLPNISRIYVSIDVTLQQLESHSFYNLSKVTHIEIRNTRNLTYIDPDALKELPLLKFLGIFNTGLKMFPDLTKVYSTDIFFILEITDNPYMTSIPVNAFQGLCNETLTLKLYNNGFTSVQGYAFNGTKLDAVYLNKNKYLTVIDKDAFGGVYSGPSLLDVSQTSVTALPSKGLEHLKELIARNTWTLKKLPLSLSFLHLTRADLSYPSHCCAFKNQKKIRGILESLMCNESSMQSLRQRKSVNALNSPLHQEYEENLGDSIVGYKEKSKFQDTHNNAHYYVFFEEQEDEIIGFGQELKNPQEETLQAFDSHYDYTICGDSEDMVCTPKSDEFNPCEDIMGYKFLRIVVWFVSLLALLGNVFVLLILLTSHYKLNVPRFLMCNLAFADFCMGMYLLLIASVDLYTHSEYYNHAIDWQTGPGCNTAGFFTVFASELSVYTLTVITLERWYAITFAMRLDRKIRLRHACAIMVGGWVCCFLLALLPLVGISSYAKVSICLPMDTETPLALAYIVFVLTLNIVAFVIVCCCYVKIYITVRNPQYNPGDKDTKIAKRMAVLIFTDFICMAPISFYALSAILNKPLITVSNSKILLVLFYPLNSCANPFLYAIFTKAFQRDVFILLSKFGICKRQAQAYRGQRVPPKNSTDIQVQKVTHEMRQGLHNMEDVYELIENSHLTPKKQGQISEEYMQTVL

Experiment [15] is described as follows: qHTS assay to identify small molecule agonists of the estrogen receptor alpha (ER-alpha) signaling pathway in the presence of an antagonist - cell viability counter screen (AID 1259386). Further: series mostly up to about 92 µM; nearly all actives have a fitted effect of over 30% in size. In outline: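 Read-out: CellTiter-Fluor fluorescence after 1hr reagent incubation, measured in the same wells as the luciferase readout. VM7Luc4E2 cells were exposed to 15 compound concentrations with 10.0nM ICI-182,780 for 22hr at 37C.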

Experiment [16] has as its target Estrogen receptor beta (Homo sapiens) (UniProt Q92731). Nature of the experiment: qHTS assay to identify small molecule agonists of the estrogen receptor beta (ER-beta) signaling pathway (AID 1259377; active means well fitted activation curve with a large enough effect in the signal ratio in the repeat runs, not every such curve was filed as active; the % refers to the signal ratio). An outline of the steps: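 ER-beta-UAS-bla HEK293T (GripTite) cells carrying a UAS-driven beta-lactamase reporter, in medium with 2% charcoal-stripped FBS, were exposed to compounds for 16 hr at 37C; LiveBLAzer B/G FRET substrate was then added and fluorescence read after 2 hours at room temperature.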

The nature of experiment [17]: qHTS assay to identify small molecule agonists of the estrogen receptor beta (ER-beta) signaling pathway - cell viability counter screen (AID 1259380). Further: nearly all actives have a fitted effect of over 30% in size. An outline of the steps:
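Luminescence read-out (CellTiter-Glo, 30 min, room temp) taken in the same wells as the beta-lactamase reporter assay; ER-beta-UAS-bla HEK293T cells exposed to DMSO-dissolved compounds for 16 hr at 37C in 2% charcoal-stripped FBS medium.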

Experiment [18] is described as follows: qHTS assay to identify small molecule phospholipidosis (PLD) inducers (AID 1259344; active means well fitted curve in the direction sought with a large enough effect; an effect the other way counts as inactive or inconclusive). An outline of the steps: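 Phospholipid accumulation was scored by imaging: fixed, Hoechst-counterstained HepG2 cells stained with LipidTOX Red after 24 h compound exposure at 37 C. Read-outs were pit count and pit intensity per well or per cell, with amiodarone and DMSO controls.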

Chain of Estrogen receptor (Homo sapiens) (P03372 whole entry, looked up): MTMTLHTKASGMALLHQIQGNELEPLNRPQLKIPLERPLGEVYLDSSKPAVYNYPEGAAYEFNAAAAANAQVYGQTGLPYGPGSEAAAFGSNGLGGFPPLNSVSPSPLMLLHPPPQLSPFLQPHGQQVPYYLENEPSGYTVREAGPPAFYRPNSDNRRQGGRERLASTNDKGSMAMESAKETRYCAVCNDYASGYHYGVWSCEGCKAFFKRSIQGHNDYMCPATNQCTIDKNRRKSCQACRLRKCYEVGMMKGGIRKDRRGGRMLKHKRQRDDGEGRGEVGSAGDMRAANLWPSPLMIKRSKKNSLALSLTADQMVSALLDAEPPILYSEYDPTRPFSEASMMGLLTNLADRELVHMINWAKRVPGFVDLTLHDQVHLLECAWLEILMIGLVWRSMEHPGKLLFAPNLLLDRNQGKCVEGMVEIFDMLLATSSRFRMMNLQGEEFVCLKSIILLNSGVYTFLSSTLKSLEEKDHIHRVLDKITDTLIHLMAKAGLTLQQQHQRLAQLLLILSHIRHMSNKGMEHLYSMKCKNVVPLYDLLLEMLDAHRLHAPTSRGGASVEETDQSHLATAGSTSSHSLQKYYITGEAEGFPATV
Chain of Estrogen receptor beta (Homo sapiens) (Q92731 whole entry, looked up): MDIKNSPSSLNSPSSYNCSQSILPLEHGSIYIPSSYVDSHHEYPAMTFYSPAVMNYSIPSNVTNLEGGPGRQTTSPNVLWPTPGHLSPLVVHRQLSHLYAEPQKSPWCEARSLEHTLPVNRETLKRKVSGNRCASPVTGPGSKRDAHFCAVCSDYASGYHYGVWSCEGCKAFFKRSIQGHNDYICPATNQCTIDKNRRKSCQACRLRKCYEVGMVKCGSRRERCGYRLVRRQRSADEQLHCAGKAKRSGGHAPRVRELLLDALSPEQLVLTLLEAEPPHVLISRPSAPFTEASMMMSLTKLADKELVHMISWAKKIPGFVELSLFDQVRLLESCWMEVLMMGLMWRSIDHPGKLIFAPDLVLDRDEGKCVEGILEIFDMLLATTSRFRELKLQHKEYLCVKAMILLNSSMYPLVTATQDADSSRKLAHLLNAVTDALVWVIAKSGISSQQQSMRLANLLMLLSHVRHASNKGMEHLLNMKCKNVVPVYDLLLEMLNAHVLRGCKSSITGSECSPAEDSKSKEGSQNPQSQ

On to `CCOC(=O)C1CC(=O)C(=C(O)C2CC2)C(=O)C1` (stereo not given), for which the outcome in [1], in [4], in experiment [11] and in [13] was inactive. For the same molecule, the Potency entry in experiment [2], in experiment [3], in experiment [5], in experiment [6], in [7] and in [8] was “inactive” each time. For the same molecule, the Potency entry in [9], in experiment [10], in experiment [12], in experiment [14] and in experiment [15] was “inactive” throughout.

Turning to `ICCc1ccccc1`, the result in experiment [1], in [4], in experiment [16], in experiment [11] and in [13] was inactive. The Potency in experiment [2] is 67.2 µM (active); in experiment [8], 16.9 µM (active). Moreover, the Potency entry in [3], in experiment [7], in [10], in experiment [17], in experiment [12] and in experiment [14] was “inactive” throughout. In [15], the Potency entry was “inactive”.

Regarding `O=C(CC(=O)C(F)(F)F)c1ccccc1`, the result in [1], in experiment [16], in [11] and in experiment [13] was inactive. Further, the Potency entry in experiment [2], in experiment [3], in [5], in experiment [6], in [7] and in experiment [8] was “inactive” each time. Besides, the Potency result in [10] and in experiment [15] was “inactive” each time. The Potency in experiment [12] is 9.83 µM (active).

For `OCC(CBr)(CBr)CBr`, the result in [1], in experiment [11] and in experiment [13] was inactive. Moreover, the Potency result in experiment [2], in [5], in experiment [6], in experiment [7], in experiment [10] and in experiment [17] was “inactive” throughout. Further, the Potency result in [12], in experiment [14] and in experiment [15] was “inactive” each time.

In the case of `ClC(Cl)Cl`, the outcome in experiment [1], in experiment [18], in experiment [4], in experiment [11] and in experiment [13] was inactive. Also, the Potency result in experiment [3], in experiment [7], in experiment [10], in [17], in [14] and in [15] was “inactive” each time. Further, the Potency in experiment [6] is 42.9 µM (active).

With `CC(=O)N[C@@H](CC(C)C)C(=O)O`, the outcome in [1], in experiment [18], in [4] and in experiment [11] was inactive. The Potency result in experiment [3], in [5], in [6], in [7], in experiment [8] and in experiment [10] was “inactive” each time. Further, the Potency entry in experiment [17], in experiment [12] and in experiment [15] was “inactive” in each case.

On to `Cc1cc2c(s1)Nc1ccccc1N=C2N1CCN(C)CC1`, for which the result in [1], in experiment [18], in experiment [4] and in experiment [11] was inactive. Moreover, the Potency entry in experiment [3], in [7], in experiment [8], in [10], in experiment [17] and in [12] was “inactive” each time. Besides, the Potency in experiment [6] is 5.31 µM (active).

Turning to `CC(=O)Oc1cc(C(C)C)c(OCCN(C)C)cc1C`, the outcome in [1], in experiment [18], in [4], in [16], in experiment [11] and in [13] was inactive. Besides, the Potency entry in experiment [3], in experiment [5], in [6], in experiment [7], in [8] and in [9] was “inactive” in each case. For the same molecule, the Potency result in experiment [10], in experiment [17] and in [15] was “inactive” throughout.
